Screening results as filed in PubChem BioAssay.
Shown are actives, neighbours in structure and some others; about 21% of the full set was active somewhere.
SARS PLP yeast = qHTS of Yeast-based Assay for SARS-CoV PLP; S. cerevisiae expressing SARS-CoV PLpro, growth rescue; Potency, µM (series often up to 32.9 µM), for inactives: at the highest dose activity, positive = growth rescue, most hits filed as activators; 330,000 tested, 0.19% active; AID 485353, 2010; calls by dose curve; also: potency is read from the fitted curve at half-maximal effect; 0% is about no effect; nearly all actives have a fitted effect of over 55% in size
Pf growth 48h = Primary qHTS for delayed death inhibitors of the malarial parasite plastid, 48 hour incubation. P. falciparum luciferase growth in erythrocytes, 48 h. Potency, µM (highest dose often 28.7 µM), for the others: at the top dose activity change, negative = inhibition, hits mostly inhibitors. 310,000 tested, 5.9% active. AID 504832, 2011; also: potency is read from the fitted curve at half-maximal effect; % is scaled to controls: 0 for no effect and ±100 for the full control effect
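Cell-based growth assay: transgenic P. falciparum expressing firefly luciferase, cultured in red cells within RPMI 1640 containing 0.5% w/v Albumax, 24 mM bicarbonate and gentamycin. A drop in luciferase activity indicates inhibition.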
Pf growth 96h = Primary qHTS for delayed death inhibitors of the malarial parasite plastid, 96 hour incubation. Potency, µM (highest dose often 28.7 µM), without a hit: at the top dose activity change, negative = inhibition, usual class: inhibitors. P. falciparum luciferase reporter growth, 96 h. 320,000 tested, 6.9% active; also: potency is read from the fitted curve at half-maximal effect; % is scaled to controls: 0 for no effect and ±100 for the full control effect
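Cell-based qHTS: luciferase-tagged P. falciparum in erythrocytes (2% hematocrit, 0.05% parasitemia final) incubated with compounds for 96 hours, 37 C, 5% CO2; luciferase detection reagent then added and luminescence measured.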
Shiga inhibitor = A qHTS for Small Molecule Inhibitors of Shiga Toxin. Vero cells, Shiga toxin protein synthesis inhibition reporter. 290,000 tested, 9.2% active. inhibition, % at 38.7 µM; in the data active = inhibition mostly above about 28%, no sharp cut-off; inactive = mostly below about 43%; also: 0% is about no effect
NS1 function inh = qHTS Assay for Inhibitors of Influenza NS1 Protein Function | Potency, µM (titrated, usually from 46.1 µM), inactives show at the top dose activity, positive = more growth | 270,000 tested, 0.4% active | AID 2326, 2010; calls by dose curve; also: potency is read from the fitted curve at half-maximal effect; actives are rising curves; nearly all actives have a fitted effect of over 50% in size
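Compounds were scored for reversing the slow growth caused by influenza A NS1 in S. cerevisiae, measured by optical density at 600 nm. Assay medium contained 2% galactose at pH 6.0; NS1-free yeast of the same strain were the positive control.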
CHX counter = Cycloheximide Counterscreen for Small Molecule Inhibitors of Shiga Toxin. cell reporter, cycloheximide protein synthesis inhibition counterscreen. max response, %. 300,000 tested, 12% active. AID 2314, 2010; in the data active = max response mostly above about 13%, no sharp cut-off; inactive = mostly below about 14%; also: read at 38.3 µM for the half of the compounds with a filed dose; 0% is about no effect
An asterisk follows results filed as active; i = inactive; ? = inconclusive; · = not tested or not shown; [ ] = another dose, or the depositor's remark. Unless noted, calls follow the shape of the dose curve; as a rule, active = well fitted inhibition curve with a large enough effect; inconclusive = small, poorly fitted or top-dose-only effect, or another doubt; inactive = no such curve, though single readings can be large or run the other way.

SMILES	SARS PLP yeast	Pf growth 48h	Pf growth 96h	Shiga inhibitor	NS1 function inh	CHX counter
O=S(=O)(c1ccccc1)c1ncc(C(F)(F)F)cc1Cl	-2%	10µM*	?	16	·	17
COc1ccc(-c2cc(CNS(=O)(=O)c3ccccc3)on2)cc1	-3%	23%	36%	23	·	26
CN(C)c1ccc(C(c2ccc(N(C)C)cc2)c2ccc([N+](=O)[O-])cc2)cc1	-2%	-56%	12µM*	4	-18%	-3
Cc1ccc(-n2c(CNc3cccc(Cl)c3)n[nH]c2=S)cc1	-1%	8.3µM*	81%	33	·	8
CCNC(=O)Nc1ccc(OC)cc1OC	0%	-19%	34%	-3	2%	-4
O=C(Nc1ccc2c(c1)OCO2)N1CCN(c2ccccc2Cl)CC1	-13%	·	-11%	85*	-6%	52*
CCOc1ccc(S(=O)(=O)N2CCC(C(=O)N3CCN(c4ccccc4F)CC3)CC2)cc1C	-3%	-19%	2%	-4	21%	-3
O=C(c1c(F)cccc1F)N1CCCc2ccccc21	-2%	-12%	-11%	·	-18%	8
Cc1cc(NC(=O)CSc2nnc(-c3ccc(S(=O)(=O)N4CCCC4)cc3)n2C)no1	-1%	?	12µM*	-5	-3%	-2
Cc1ccccc1NC(=O)Cc1nc(CSc2nnc(C3CCCCC3)n2N)cs1	3%	13µM*	7.4µM*	-24	4%	-3
CC1CCCN(S(=O)(=O)c2ccc3c(c2)n(C)c(=O)c(=O)n3C)C1 (stereo not given)	1%	9%	-13%	7	-1%	1
CCOc1ccc(NC(=O)c2ccc3c(c2)OCCO3)cc1S(=O)(=O)N(CC)CC	-1%	13µM*	13µM*	·	·	·
CC(=O)c1ccc2c(c1)OCO2	-2%	-4%	-4%	24	26%	-2
Cc1ccc(S(=O)(=O)N(C)c2ccc(OC(=O)c3cc(=O)[nH]c4ccccc34)cc2)cc1	2%	·	·	·	·	·
CC(C)Cc1nnc(NC(=O)CSc2ccccn2)s1	6%	·	?	19	-12%	23*
CCSc1ccc([C@@H]2[C@@H]3C(=O)N(CC)C(=O)[C@@H]3[C@]3(C(=O)OC)CCCN23)cc1	-6%	10µM*	?	·	·	·
O=C(CCC(=O)N1CCc2ccccc21)Nc1ccccc1	-8%	4%	·	11	-17%	2
c1ccc2c(c1)ncn2CCCCOc1ccc2c(c1)CCC2	-10%	·	5.9µM*	37	-170%	18*
COc1ccc(OC)c(S(=O)(=O)N2CCCC(C(=O)NCc3cccnc3)C2)c1 (stereo not given)	1%	-1%	25%	4	-6%	-6
COc1ccc(S(=O)(=O)Cc2ccc(C(=O)N3CCN(c4cc(Cl)ccc4C)CC3)o2)cc1	-8%	·	13µM*	-19	-39%	-5
Cn1c(CNc2ccc(F)cc2)nc2ccccc21	-2%	78%	-29%	71*	-12%	34*
COc1ccc2c(c1OC)C(=O)OC2Nc1nc(-c2cc3ccccc3oc2=O)cs1 (stereo not given)	-67%	127%	i	68*	-11%	59*
Cc1ccc(C#N)c(SCC(=O)Nc2nccs2)n1	1%	83%	99%	68*	-2%	53*
CCCc1ccc(C(=O)O/N=C(\N)c2ccccn2)cc1	-14%	-65%	?	-25	-105%	-2
COc1cccc(OC)c1C(=O)Nc1ccc2c3c(cccc13)CC2	-15%	-8%	-18%	-9	-52%	1
SMILES	SARS PLP yeast	Pf growth 48h	Pf growth 96h	Shiga inhibitor	NS1 function inh	CHX counter
O=C(C1CCC(=O)N(C2CCCC2)C1)N1CCN(c2ccc(Cl)cc2)CC1 (stereo not given)	11%	?	288%	-4	10%	2
O=C(COc1ccc2ccccc2c1Br)NCc1ccccn1	-1%	33%	3%	57*	-8%	23*
O=C(CCc1ccccc1)Nc1ccccc1C(=O)NCc1ccco1	19%	?	13µM*	9	-7%	-3
CSc1nnc(-c2ccc(Cl)cc2Cl)o1	4%	135%	·	91	-4%	52*
CCCCc1ccc(NC(=O)Cn2c(=O)c(N3CCCCC3)c(N)n(C)c2=O)cc1	-3%	·	·	·	·	·
O=C(CSc1nnc(COc2ccc(Br)cc2)o1)NC1CCCCC1	1%	-6%	49%	-5	0%	-2
C#Cc1ccc([C@H]2C=C(C(=O)Nc3ccccc3)O[C@@H](OCc3ccc(CO)cc3)C2)cc1	-1%	7.4µM*	7.4µM*	20	-36%	5
CN(C)C(=O)C1C2NC(=S)N(c3ccc(Cl)cc3)C1(C)Oc1ccc(Cl)cc12 (stereo not given)	?	?	?	3	·	-5
COc1cccc(C(=O)Nc2ccc3c(C)cc(=O)oc3c2)c1	5%	300%	34%	115*	-1%	62*
NC(=O)c1nn(-c2ccccc2)nc1NC(=O)CN1CCCC1	1%	-1%	0%	17	-5%	-5
O=C(NCc1cccnc1)c1cc(-c2ccc(Cl)cc2)oc1C(F)(F)F	-9%	-7%	8%	-7	-9%	-1
O=c1cc(CN2CCN(Cc3ccccc3)CC2)c2ccc(O)cc2o1	3%	?	?	3	7%	-9
CC(=O)c1ccc(NC(=O)c2cc3ccccc3o2)cc1	-2%	108%	36%	·	-11%	35*
Cc1ccc(-c2nnc(COC(=O)c3ccco3)o2)cc1	0%	24%	?	60*	-26%	38*
Nc1nnc(Cc2ccc(F)cc2)s1	0%	10µM*	2%	-4	-1%	0
CN(C)c1ccc(C=NC(CO)C(O)c2ccc([N+](=O)[O-])cc2)cc1 (stereo not given)	-3%	33%	12%	15	-9%	-1
CCCC(O)C(CC)CO (stereo not given)	·	5%	0%	·	·	·
CC(=O)OCON[N+]([O-])=NC(C)C	·	·	·	-6	·	12
c1ccc2c(-c3cn4ccccc4n3)c[nH]c2c1	-3%	?	?	142*	·	43*
COC(=O)C1=C[C@@H](C(=O)OC)C2C3=C(C(=O)[C@]2(CC(C)C)NC(=O)c2ccccc2)[C@H](C)n2c(=O)n(C)c(=O)n2[C@@H]3C1 (stereo not given in full)	·	·	·	-4	·	-4
Cc1cnc(C(=O)Nc2ccccc2F)cn1	-8%	·	149%	84*	-4%	43*
